# TDP1 cell CPT: DT40-hTDP1 cell growth loss with CPT; 420,000 compounds, 12% hits; chicken DT40 Tdp1-/-;hTDP1 cells + 20 nM CPT, ATP luminescence, 48 h; AID 686979; Potency, µM (titrated, usually from 46.2 µM), inactives show at the top dose activity change, negative = growth inhibition, most hits filed as inhibitors; note: potency is the fitted concentration of half-maximal effect; nearly all actives have a fitted effect of over 55% in size
#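 Chicken DT40 Tdp1-/- cells stably complemented with human TDP1 were seeded at 400 cells/well in medium containing 20 nM camptothecin, exposed to pin-transferred compounds, and grown at 37 °C for at least 48 hr. Viability was read as ATP luminescence.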
# HT1080 IDH1KD tx: toxicity to HT-1080 IDH1 knockdown cells (counter line); HT-1080 IDH1 knockdown viability, ATP luminescence, 48 h; Potency, µM (series often up to 46.1 µM), for the others: at the top dose activity, negative = toxicity, actives largely listed as cytotoxic; 360,000 compounds, 2% hits; AID 686971;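 note: potency is the fitted concentration of half-maximal effect; 0% = DMSO wells and -100% = cell-free medium wells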
#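 After a 2 h attachment period, IDH1KD HT-1080 cells took pin-transferred compound for 48 h at 37 °C; ATP-based luminescence after 10 min room-temperature reagent incubation reported viability.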
# HT1080NT lethal: kills 2HG-producing HT-1080-NT fibrosarcoma cells. Potency, µM (top dose mostly 46.1 µM), for inactives: at the top dose activity, negative = less viability, actives largely listed as cytotoxic. HT-1080-NT fibrosarcoma viability, CellTiter-Glo ATP luminescence, 48 h. 360,000 compounds, 1.6% hits;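 note: NT is the 2HG producing partner of a matched IDH1 knockdown line; potency is the fitted concentration of half-maximal effect; 0% = DMSO-treated cells and -100% = media-only wells without cells; nearly all actives have a fitted effect of over 55% in size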
#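 A 48-hour cytotoxicity screen used HT-1080-NT cells plated 2 hours before compound delivery. ATP-based CellTiter-Glo luminescence measured viability, normalized to DMSO and no-cell controls.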
# DT40 TDP1 no CPT: qHTS for Inhibitors of human tyrosyl-DNA phosphodiesterase 1 (TDP1): qHTS in cells in absence of CPT; DT40 Tdp1-/- hTDP1 cells, no CPT, ATP luminescence, 48 h; Potency, µM (series often up to 46.2 µM), without a hit: at the highest dose activity change, negative = growth inhibition, most hits filed as inhibitors; 420,000 compounds, 15% hits; note: potency is the fitted concentration of half-maximal effect; nearly all actives have a fitted effect of over 55% in size
#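 Compound effects on proliferation are scored in DT40 Tdp1-/-;hTDP1 cells in the absence of CPT. ATP levels (CellTiter-Glo luminescence) are recorded after a ≥48 hr, 37 °C incubation.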
# IL1B secr inh: inhibitors of inflammasome signaling (IL-1 beta secretion). THP-1 LPS/ATP IL-1B secretion, AlphaLISA, 16 h; hits give low values. activity change, % at 57.5 µM. 360,000 compounds, 4.7% hits; in the data active = activity change below about -50%; inconclusive = mostly about -30% to -49%
#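 THP-1 cells pretreated 1 hr with compounds (up to 57.5 uM final), then stimulated with LPS (250 ng/mL final) plus ATP (1.25 mM final); secreted IL-1B measured by AlphaLISA after 16 hr, decreased signal indicating inhibition.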
# * marks the source's active call; other numbers are inactive results; ? = inconclusive; nt = no result shown; ! = a repeat was not active; [ ] = remark or other dose. Compounds with a hit are over-represented: about 19% of the library has one in this group of screens. Unless noted, calls come from the whole dose curve; as a rule, active = well fitted curve in the direction sought with a large enough effect; inconclusive = small, poorly fitted or top-dose-only effect, or another doubt; inactive = no such curve, though single readings can be large; an effect the other way counts as inactive or inconclusive. Unless noted, % is set by controls: 0 for no effect and ±100 for the full control effect.
SMILES,TDP1 cell CPT,HT1080 IDH1KD tx,HT1080NT lethal,DT40 TDP1 no CPT,IL1B secr inh
COc1ccc(NC(=O)CN2CC=C(c3ccccc3)CC2)cc1S(=O)(=O)N1CCOCC1,0%,0%,3%,?,-13
C=C1[C@H]2CC[C@H]3[C@]4(C)C[C@H](O[C@H]5O[C@H](CO)[C@@H](OS(=O)(=O)O)[C@H](OS(=O)(=O)O)[C@H]5OC(=O)CC(C)C)C[C@@H](C(=O)O)[C@H]4CC[C@]3(C2)[C@H]1O,3%,-3%,3%,1%,16
O=P(/C(=N/O)N1CCOCC1)(N1CCOCC1)N1CCOCC1,4%,4%,-6%,-29%,14
C=C1C(O)(c2ccccc2)C2CC[N+]1(C)CC2 (centres undefined),-6%,2%,14%,-4%,12
Cc1ccc(-c2noc(=O)n2CC(=O)Nc2ccc(S(=O)(=O)NC3CC3)cc2)cc1,?,?,?,?,4
Cn1c(=O)c2c(nc(SCc3ccccc3)n2Cc2ccc(Cl)cc2)n(C)c1=O,?,-15%,1%,?,?
Brc1ccc2[nH]cc(/C=N/N3CCCCC3)c2c1,?,-19%,-12%,15µM*,-65*
CC1=CC2OC3CC4OC(=O)C=CC=CC(C(C)O)OCC(O)C(C)CC(=O)OCC2(CC1O)C4(C)C31CO1 (centres undefined),0.013µM*,nt,0.046µM*,0.021µM*,-116*
COc1ccccc1-c1nn2c(=O)cc(CN3CCN(C(=O)Nc4ccc(C)cc4Cl)CC3)nc2s1,15µM*,nt,nt,6.5µM*,nt
O=C(CCl)Nc1sccc1C(=O)c1ccccc1,15µM*,?,10µM*,?,-103*
Cc1ccc2oc(=O)n(CCC(=O)Nc3ccc(N4CCOCC4)cc3)c2c1,-2%,4%,11%,?,-7
COc1ccc(NC(=O)CSc2oc(-c3cccs3)nc2S(=O)(=O)c2ccccc2)c(OC)c1,21µM*,nt,nt,23µM*,nt
CCOC(=O)c1ccc(NC(=O)Nc2cc3c(cc2N2CCCCC2)n(CC)c(=O)n3CC)cc1,12µM*,nt,nt,10µM*,nt
O=C1NCN(c2ccccc2)C12CCN(CCCOc1ccc(F)cc1)CC2,?,nt,nt,23µM*,nt
CC(=O)CC(c1ccc2c(c1)OCO2)c1c(O)c2ccccc2oc1=O (centres undefined),-21%,15%,15%,-20%,-3
N#Cc1ccc(CN2Cc3ccccc3-n3nncc3C2)cc1,?,3%,3%,?,13
Cc1ccc(CCNC(=O)C2CCCN(Cc3nc(-c4cccc(Cl)c4)oc3C)C2)cc1 (centres undefined),12µM*,nt,nt,15µM*,nt
Cc1ccc(-c2nc3ccccc3c(=O)n2-c2ccncc2)cc1,-27%,-2%,3%,?,-7
O=C(NCc1ccc(Cl)cc1)C1CCN(C(=O)c2cnn(-c3ccccc3)c2-n2cccc2)CC1,15µM*,nt,nt,10µM*,nt
COC(=O)C1=C(c2ccc(OC)c(OC)c2)C[C@@H]2CC[C@H]1N2C(=O)N1CCc2cc(OC)c(OC)cc2C1,?,0%,6%,?,-4
CCCOP(=O)(OCCC)c1nc(-c2ccccc2)oc1NCc1ccccc1,23µM*,?,-20%,?,-116*
CC(=O)c1ccc(N2CCN(c3ccc4cc(S(=O)(=O)N5CCCCC5)ccc4n3)CC2)cc1,?,nt,nt,3.7µM*,nt
COc1ccccc1CCNC1C2CC3CC(C2)CC1C3 (centres undefined),-12%,-11%,-16%,?,-4
O=C(Oc1ccccc1)N1CCC2(CCCN(Cc3ccccc3)C2)CC1,4%,nt,nt,?,nt
CC[n+]1c(-c2ccccc2)c2cc(N)ccc2c2ccc(N)cc21,0.16µM*,16µM*,?,0.15µM*,-99*
SMILES,TDP1 cell CPT,HT1080 IDH1KD tx,HT1080NT lethal,DT40 TDP1 no CPT,IL1B secr inh
COc1cc([C@@H]2c3cc4c(cc3[C@H](O)[C@H]3COC(=O)[C@@H]23)OCO4)cc(OC)c1OC,0.071µM*,nt,nt,0.025µM*,nt
CN1CCCC2(CCN(C(=O)c3csnn3)CC2)C1,11%,nt,nt,-3%,nt
COCCCNC(=O)Cn1cc(/C=C2\C(=O)NC(=O)N(c3ccccc3F)C2=O)c2ccccc21,?,?,?,?,-82*
C=C1N2CCC(CC2)C1(O)c1ccccc1C (centres undefined),-8%,-1%,1%,-17%,1
COCCOC(=O)c1c(N)n(Cc2ccccc2)c2nc3ccccc3nc12,?,-23%,-25%,?,-17
CCOP(=O)(OCC)C(Nc1cccc([N+](=O)[O-])c1)c1ccc(OC)cc1 (centres undefined),?,-12%,2%,13µM*,-13
Cc1cc(C(=O)Cn2nnc(-c3ccc(Cl)cc3)n2)c(C)n1-c1ccccc1,-18%,-14%,-18%,?,?
COc1ccc(-n2c(O)c(/C(C)=N/N3CCCCCC3)c(=O)[nH]c2=O)cc1,13%,4%,2%,-22%,4
C[C@]12CCC3C(CC[C@H]4C[C@@H](O)CC[C@]34C)[C@@H]1CCC2=O (some centres undefined),27µM*,nt,nt,30µM*,nt
FC(F)(F)c1ccc2c(c1)nnn2C1CCN(Cc2nnnn2Cc2ccccc2)CC1,?,?,-25%,?,?
CCCCC[C@@H](/C=C/C=C\CCCCCCCC(=O)O)OO,7%[0.628 µM],nt,nt,2%[0.628 µM],nt
O=C1C2CCCN2C(c2ccccc2)N1c1ccccn1 (centres undefined),-14%,-5%,-2%,-14%,24
CCOCCCn1c(N)c(C(=O)Nc2sc3c(c2C(=O)OC)CCCC3)c2nc3ccccc3nc21,21µM*,15%[9.24 µM],-5%,21µM*,5
CCCNS(=O)(=O)c1ccc(OCC(=O)N2CCN(Cc3ccc4c(c3)OCO4)CC2)cc1,?,-2%,-11%,12µM*,-20
Oc1cc2c(cc1O)[C@H]1c3ccccc3CN[C@H]1CC2,18µM*,nt,nt,18µM*,nt
CCn1cc(CN2CCCC(C(=O)c3cccc(OC)c3)C2)c(C)n1 (centres undefined),-21%,0%,-3%,-27%,35
CCN(CC)CCNC(=O)c1nn(-c2ccc(C)cc2)c(=O)c2c1c1ccccc1n2C,-14%,-18%,1%,21µM*,-4
COc1ccc(CCCc2nnc(SCC(=O)Nc3ccc(C)c(C)c3)o2)cc1,?,4%,-5%,?,-5
CCn1ccnc1CN1CCCC(C(=O)c2ccc(SC)cc2)C1 (centres undefined),?,-20%,-5%,18µM*,-1
O=C(NC1CCCCC1)N1Cc2cc(-c3ccccc3)ccc2-n2nncc2C1,?,?,-25%,?,-10

# Assay outcomes: PubChem, National Center for Advancing Translational Sciences (NCATS)
